Each compound was assayed against Kelch-like ECH-associated protein 1 (Homo sapiens) (UniProt Q14145) (assay: Keap1-Nrf2 peptide binding inhibitors, dose response, biochemical, fluorescence polarization, dry powder, set 4 (AID 651834)). Conditions: plate reader; series mostly up to 100 µM; inhibition: at the top concentration; call rule not given here.
Chain of Kelch-like ECH-associated protein 1 (Homo sapiens) (Q14145 whole entry, looked up): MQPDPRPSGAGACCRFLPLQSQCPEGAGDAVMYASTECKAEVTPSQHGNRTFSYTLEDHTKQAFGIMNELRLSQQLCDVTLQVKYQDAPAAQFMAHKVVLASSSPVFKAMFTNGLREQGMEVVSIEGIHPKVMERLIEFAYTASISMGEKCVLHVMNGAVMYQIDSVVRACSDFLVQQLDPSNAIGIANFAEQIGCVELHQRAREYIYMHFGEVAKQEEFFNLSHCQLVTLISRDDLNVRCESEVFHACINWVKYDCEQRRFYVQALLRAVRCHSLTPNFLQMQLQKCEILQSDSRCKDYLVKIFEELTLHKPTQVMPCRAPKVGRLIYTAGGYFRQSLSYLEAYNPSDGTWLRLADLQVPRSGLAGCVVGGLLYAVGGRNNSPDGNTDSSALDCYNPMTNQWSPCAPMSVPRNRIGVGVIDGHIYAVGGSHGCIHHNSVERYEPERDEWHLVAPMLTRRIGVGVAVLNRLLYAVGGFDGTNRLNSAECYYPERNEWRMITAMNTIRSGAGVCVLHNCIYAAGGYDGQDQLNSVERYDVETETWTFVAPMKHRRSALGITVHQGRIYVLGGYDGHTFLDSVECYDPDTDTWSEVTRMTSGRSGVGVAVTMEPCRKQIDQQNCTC

inhibition, inactive:
O=C1c2ccccc2C(=O)N1CC1c2ccccc2CCN1C(=O)COc1ccc(Cl)cc1Cl (stereo not given) -1.55%, COc1cc(/C=C/C(=O)N2CCC=CC2=O)cc(OC)c1OC 6.02% [at 26 µM], O=C1c2ccccc2C(=O)N1CC1c2ccccc2CCN1C(=O)c1cccc(C(F)(F)F)c1 (stereo not given) -4.99%, COc1cc(OC)cc(C(=O)N2CCc3ccccc3C2CN2C(=O)c3ccccc3C2=O)c1 (stereo not given) -3.3%, CS(=O)(=O)N1CCc2ccccc2C1CN1C(=O)c2ccccc2C1=O (stereo not given) -5.66%, CCN(CC)C(=O)N1CCc2ccccc2C1CN1C(=O)c2ccccc2C1=O (stereo not given) -0.072%, O=C(CN1CCc2ccccc2C1CN1C(=O)c2ccccc2C1=O)c1c[nH]c2ccccc12 (stereo not given) 32.3%, CC(=O)N1CCc2ccccc2C1CN1C(=O)c2ccccc2C1=O (stereo not given) 2.33%, O=C1c2ccccc2C(=O)N1CC1c2ccccc2CCN1C(=O)N1CCOCC1 (stereo not given) -3.21% [at 26 µM], O=C1c2ccccc2C(=O)N1CC1c2ccccc2CCN1S(=O)(=O)c1cccc2cccnc12 (stereo not given) 0.033%
